Measured values from PubChem BioAssay.
Activity calls are given as the source filed them.

Columns and labels:
[1] = tested on: Plasmodium falciparum Sir2 (PF13_0152, Sir2A); test: Plasmodium falciparum Sir2A binding compounds – biochemical, small-molecule microarray, 635 nm fluorescence, primary screen (AID 1098); details: fluorescence 635 nm, higher = more signal;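 also: score merges spot fluorescence intensity with its signal-to-noise ratio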
[2] = probe aDKK1 binding to arrayed compounds – biochemical, biotinylated probe, 635/667 nm fluorescence, primary screen (AID 1099); details: small-molecule microarray, higher = more signal;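 also: score merges 667nm spot fluorescence with signal to noise across triplicate slides; reference of the scale not given here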
[3] = probe aCHRDL2 binding to arrayed compounds – biochemical, biotinylated probe, 635/667 nm fluorescence, primary screen (AID 1100); details: small-molecule microarray, higher = more signal
[4] = change in splice reporter luminescence, either direction, cell-based, HEK293, spliceosome inhibition project, primary screen (AID 1101); details: HEK293 splicing luciferase reporter, 24 h, higher = more signal, called active from +8 up or from −8 down;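 also: HEK293 cells carrying a splicing-competent luciferase reporter gene; test concentration not given here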
[5] = molecular target: Fibroblast growth factor 10 (Homo sapiens) (UniProt O15520); test: compounds binding fibroblast growth factor 10 – biochemical, small-molecule microarray, 635 nm fluorescence, primary screen (AID 1102); details: FGF10 binding, fluorescence 635 nm, higher = more signal
Chain of Fibroblast growth factor 10 (Homo sapiens) (O15520 whole entry, looked up): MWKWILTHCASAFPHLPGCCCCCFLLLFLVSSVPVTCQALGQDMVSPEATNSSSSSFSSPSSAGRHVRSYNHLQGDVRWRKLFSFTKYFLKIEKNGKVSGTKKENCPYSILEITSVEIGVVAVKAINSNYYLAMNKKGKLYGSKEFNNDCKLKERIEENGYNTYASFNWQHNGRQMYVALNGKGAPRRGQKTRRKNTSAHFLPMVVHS

[6] = tested on: glycogen synthase kinase-3 (GSK3A per assay name; protocol says GSK3B); test: compounds binding glycogen synthase kinase-3 – biochemical, small-molecule microarray, 635 nm fluorescence, GSK3A, primary screen (AID 1103); details: fluorescence 635 nm, higher = more signal; also: the record names both GSK3A and GSK3B
[7] = molecular target: Epidermal growth factor receptor (Homo sapiens) (UniProt P00533); test: compounds binding epidermal growth factor receptor – biochemical, small-molecule microarray, 635 nm fluorescence, primary screen (AID 1104); details: EGFR binding, higher = more signal;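 also: score merges 667 nm emission intensity with spot signal to noise over triplicate slides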
Chain of Epidermal growth factor receptor (Homo sapiens) (P00533 whole entry, looked up): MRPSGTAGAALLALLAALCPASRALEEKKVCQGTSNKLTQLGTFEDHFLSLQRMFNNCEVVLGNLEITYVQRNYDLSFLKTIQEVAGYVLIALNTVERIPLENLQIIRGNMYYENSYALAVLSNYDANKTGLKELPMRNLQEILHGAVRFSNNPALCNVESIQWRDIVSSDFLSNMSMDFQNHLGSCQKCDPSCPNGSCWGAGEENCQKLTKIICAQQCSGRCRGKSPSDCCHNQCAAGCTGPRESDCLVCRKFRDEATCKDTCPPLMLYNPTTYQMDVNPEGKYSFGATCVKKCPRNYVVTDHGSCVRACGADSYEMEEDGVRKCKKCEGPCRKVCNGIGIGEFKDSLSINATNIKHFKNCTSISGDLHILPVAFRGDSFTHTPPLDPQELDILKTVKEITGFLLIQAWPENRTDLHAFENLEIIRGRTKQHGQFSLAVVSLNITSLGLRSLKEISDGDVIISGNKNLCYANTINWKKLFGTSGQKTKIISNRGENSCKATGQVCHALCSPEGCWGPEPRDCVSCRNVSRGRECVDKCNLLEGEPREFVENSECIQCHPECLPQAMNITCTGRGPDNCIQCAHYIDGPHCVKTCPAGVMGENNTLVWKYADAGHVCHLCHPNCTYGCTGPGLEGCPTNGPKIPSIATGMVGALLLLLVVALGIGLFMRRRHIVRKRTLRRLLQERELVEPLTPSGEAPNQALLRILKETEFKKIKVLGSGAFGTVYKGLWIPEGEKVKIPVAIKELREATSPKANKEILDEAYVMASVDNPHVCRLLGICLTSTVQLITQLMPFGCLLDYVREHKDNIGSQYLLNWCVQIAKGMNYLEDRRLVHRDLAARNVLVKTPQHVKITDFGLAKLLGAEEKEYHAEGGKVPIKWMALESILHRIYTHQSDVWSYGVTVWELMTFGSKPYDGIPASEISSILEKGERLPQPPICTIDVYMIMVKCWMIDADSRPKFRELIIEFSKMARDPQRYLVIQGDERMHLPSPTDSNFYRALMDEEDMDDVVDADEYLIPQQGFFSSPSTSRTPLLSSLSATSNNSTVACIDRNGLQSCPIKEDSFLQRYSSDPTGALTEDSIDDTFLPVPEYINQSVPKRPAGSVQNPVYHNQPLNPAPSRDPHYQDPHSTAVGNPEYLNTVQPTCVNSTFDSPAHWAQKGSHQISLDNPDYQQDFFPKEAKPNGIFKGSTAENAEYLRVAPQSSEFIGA

[8] = molecular target: Follistatin-related protein 3 (Homo sapiens) (UniProt O95633); test: compounds binding follistatin-related protein 3 – biochemical, small-molecule microarray, 635 nm fluorescence, primary screen (AID 1105); details: FSTL3 binding, higher = more signal;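 also: score merges emission near 667 nm and signal to noise per printed spot across three slides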
Chain of Follistatin-related protein 3 (Homo sapiens) (O95633 whole entry, looked up): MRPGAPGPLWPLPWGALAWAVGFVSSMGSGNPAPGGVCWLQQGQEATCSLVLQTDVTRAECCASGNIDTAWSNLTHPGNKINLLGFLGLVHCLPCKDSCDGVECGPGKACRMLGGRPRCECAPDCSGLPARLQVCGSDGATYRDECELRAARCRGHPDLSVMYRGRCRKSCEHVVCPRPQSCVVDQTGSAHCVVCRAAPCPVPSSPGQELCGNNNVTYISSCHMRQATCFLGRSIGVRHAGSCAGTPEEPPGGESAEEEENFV

[9] = molecular target: Dickkopf-related protein 1 (Homo sapiens) (UniProt O94907); test: small molecules binding DKK1 protein – biochemical, small-molecule microarray, 635 nm fluorescence scan, primary screen (AID 1106); details: higher = more signal;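 also: score merges emission near 667 nm with signal to noise over three replicate slides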
Chain of Dickkopf-related protein 1 (Homo sapiens) (O94907 whole entry, looked up): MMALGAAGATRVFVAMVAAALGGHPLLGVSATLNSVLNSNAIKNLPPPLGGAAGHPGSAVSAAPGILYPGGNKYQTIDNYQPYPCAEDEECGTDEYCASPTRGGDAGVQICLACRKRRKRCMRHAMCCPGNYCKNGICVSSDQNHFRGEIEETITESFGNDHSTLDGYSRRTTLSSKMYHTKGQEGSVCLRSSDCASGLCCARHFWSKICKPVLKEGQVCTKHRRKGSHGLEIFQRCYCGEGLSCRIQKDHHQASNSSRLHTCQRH

[10] = tested on: Inhibin beta A chain (activin A); test: small molecules binding activin A – biochemical, small-molecule microarray, 635 nm fluorescence scan, primary screen (AID 1107); details: INHBA, higher = more signal;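 also: mouse activin A protein probed at 4.33 µg/mL on printed slides; score merges bound-protein fluorescence near 667 nm with spot signal-to-noise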

SMILES | composite z-score [1] | composite z-score [2] | composite z-score [3] | z-score [4] | composite z-score [5] | composite z-score [6] | composite z-score [7] | composite z-score [8] | composite z-score [9] | composite z-score [10]
O=C1NC(=O)C2C1C=CC(C(O)c1ccc3c(c1)OCO3)N2Nc1ccccn1 (stereo not given) | 0.165 | 0.301 | 0.555 | -0.653 (inactive) | 0.212 | 0.0668 | 0.722 | 1.39 | 0.388 | 1.64
C=C(/C(=C/C[C@@H](OC(=O)c1ccncc1)c1ccccc1OCCO)c1cc(C(=O)OC)ccc1OC)C(C)C | 1.04 | -0.223 | -0.151 | -1.25 (inactive) | 1.12 | 0.759 | 0.228 | 0.467 | 0.328 | 0.787
COCCOC(=O)N1C(=O)[C@@]2(c3cc(C#CC4=CCCCC4)ccc31)[C@H](C(=O)N1CCN(c3ncccn3)CC1)[C@H]1C(=O)O[C@H](c3ccccc3)[C@H](c3ccccc3)N1[C@@H]2c1ccc(O)cc1 | 0.827 | 0.646 | 0.509 | 0.345 (inactive) | 0.664 | 1.27 | 0.466 | 1.14 | 0.496 | 0.275
C=CCC(OC(C)=O)[C@@H]1[C@@H](N(Cc2cc3ccccc3o2)C(=O)c2ccc(C)cc2)c2cc(OCCCO)ccc2N1C(=O)Cc1ccc2ccccc2c1 (stereo not given in full) | -0.45 | 0.258 | 0.43 | -0.793 (inactive) | -0.204 | -0.822 | -0.0197 | -0.32 | 0.182 | 1.2
CC(C)C(=C=CC[C@@H](O)c1ccccc1OCCO)C[C@@H](O)COCc1ccccc1 | 1.23 | 0.469 | 0.264 | -2.12 (inactive) | 1.35 | -0.0582 | 0.22 | 0.589 | -0.691 | 1.35
C=C(C(=O)CC[C@H](OC(C)=O)c1cccc(OCCO)c1)C(C)C | -0.382 | -0.352 | -0.115 | 0.143 (inactive) | -0.924 | -1.24 | -1.31 | -0.835 | -1.07 | 0.0244
COc1ccc([Si](C)(C)[C@H]2[C@H](CCn3cc([C@H](O)c4ccccc4)nn3)O[C@@]3(C(=O)N(Cc4ccc(N5CCOC5=O)cc4)c4ccccc43)[C@@H]2C)cc1 | -0.215 | 0.555 | 0.282 | -0.372 (inactive) | -1.23 | -2.18 | -0.228 | -1.54 | -0.958 | -0.794
O=C1c2ccccc2[C@](Cc2ccccc2I)(C(=O)NCCN2CCOCC2)[C@H](c2ccc(CO)cc2)N1Cc1ccccc1 | 1.21 | 1.05 | 0.345 | -0.825 (inactive) | 0.712 | 1.04 | 0.167 | 1.04 | 0.352 | 0.59
O=C1OCC=C[C@H]2OC34C=CCN(c5ccc(Cl)cc5)C(=O)[C@H]3N(CCCCCO)C(=O)[C@@H]4[C@@H]12 (stereo not given in full) | 0.311 | -0.204 | 0.822 | -0.784 (inactive) | -1.23 | -1.26 | -1.44 | -1.51 | -1.22 | -0.262
CC=CC(O)C1C=CC2C(=O)N(c3ccccc3)C(=O)C2N1Nc1ccccc1 (stereo not given) | 1.37 | 0.864 | 0.882 | -0.0227 (inactive) | 1.11 | 1.29 | 0.247 | 1.36 | 0.239 | 0.871
COc1ccc(NC(=O)O[C@H]2[C@H](OC(=O)Nc3ccc4c(c3)OCO4)[C@@H](OC(=O)Nc3ccc4c(c3)OCO4)[C@@H](OC)O[C@@H]2CO)cc1 | 1.61 | 0.0898 | 0.0398 | 1.27 (inactive) | 1.11 | 1.29 | 0.0699 | 0.516 | 0.0542 | 0.774
COc1ccc(C(O)C2C=CC3C(=O)N(c4ccccc4)C(=O)C3N2Nc2ccccc2)cc1OCc1ccccc1 (stereo not given) | 0.964 | 0.294 | 0.77 | 0.161 (inactive) | 1.21 | 1.29 | -0.0831 | 1.29 | -0.0662 | 0.726
O=C1O[C@@H](c2ccccc2)[C@@H](c2ccccc2)N2[C@@H](c3ccc(O)cc3)[C@]3(C(=O)Nc4ccccc43)[C@@H](C(=O)Nc3nc4ccccc4s3)[C@H]12 | 1.38 | -0.111 | 0.02 | 0.641 (inactive) | 0.488 | 0.878 | -0.104 | 0.415 | 0.065 | 0.3
Cc1ccc(S[C@]2(C(=O)O)CC(=O)N(Cc3ccccc3Cl)[C@@H]2c2ccc(CO)cc2)cc1 | -0.189 | 0.505 | 0.938 | 1.39 (inactive) | -0.165 | -0.851 | -0.84 | -1.1 | -0.817 | 0.387
C=C(C(=O)CC[C@H](OC(=O)c1cccnc1)c1cccc(OCCO)c1)C(C)C | 1.24 | -0.061 | 0.125 | 1.76 (inactive) | -0.64 | -0.418 | -0.792 | -1.05 | -0.878 | 1.16
COCCCNC(=O)[C@@]1(Sc2ccc(C)cc2)CC(=O)N(Cc2cc(C(F)(F)F)cc(C(F)(F)F)c2)[C@@H]1c1ccc(CO)cc1 | 1.08 | -0.0248 | -0.0087 | 0.261 (inactive) | 0.327 | -0.257 | -0.107 | 1.01 | 0.585 | 0.612
COCCOC(=O)N1C(=O)[C@@]2(c3cc(C#CCC(C(=O)OC)C(=O)OC)ccc31)[C@H](c1ccc(OCCO)cc1)N1[C@H](c3ccccc3)[C@H](c3ccccc3)OC(=O)[C@H]1[C@@H]2C(=O)N1CCN(c2ncccn2)CC1 | 1.36 | 0.0926 | 0.233 | -0.0387 (inactive) | 0.994 | 1.07 | 0.517 | 1.45 | 0.637 | 0.109
COc1cc(CO)cc(I)c1O[C@H]1C=C(C(=O)NCCO)C[C@@H](NCc2ccccc2F)[C@@H]1O | 0.947 | -0.28 | -0.18 | -0.977 (inactive) | 1.06 | 0.417 | 0.152 | 0.638 | 0.239 | 0.0253
CC(C)CNC(=O)[C@@]1(c2ccc([N+](=O)[O-])cc2)CC(=O)N(C2CCCCC2)[C@@H]1c1ccc(CO)cc1I | 1.67 | 0.349 | 0.641 | -0.721 (inactive) | 0.489 | -0.198 | -0.519 | -0.16 | -0.477 | 0.138
O=C1O[C@@H](c2ccccc2)[C@@H](c2ccccc2)N2[C@@H](c3ccc(O)cc3)[C@]3(C(=O)Nc4ccc(C#CCCO)cc43)[C@@H](C(=O)NC[C@H](O)c3ccccc3)[C@H]12 | -0.029 | -0.301 | 0.785 | 0.0041 (inactive) | -1.01 | -0.375 | -0.637 | -0.802 | -1.26 | -0.926
O=C1O[C@@H](c2ccccc2)[C@@H](c2ccccc2)N2[C@@H](c3ccccc3OCCO)[C@]3(C(=O)Nc4ccc(C#CCCO)cc43)[C@@H](C(=O)Nc3nc4ccccc4s3)[C@H]12 | 0.757 | 0.74 | 0.862 | -0.0337 (inactive) | 0.828 | 1.28 | 0.528 | 1.35 | 0.76 | 0.406
O=C(CS)NCCCCCCNC(=O)[C@@H]1C[C@@H]2C(=O)N3CCC[C@H]3C(=O)N2[C@@H]1c1cccc(OCCO)c1 | 1.62 | 0.0302 | 0.396 | -1.77 (inactive) | 0.964 | 0.896 | 0.559 | 0.704 | 0.426 | 0.653
O=C1C2C=CC(C(O)c3cc(C(F)(F)F)cc(C(F)(F)F)c3)N(Nc3ccc([N+](=O)[O-])cc3)C2C(=O)N1c1ccccc1 (stereo not given) | 0.905 | 0.359 | 0.499 | 0.765 (inactive) | 0.902 | 1.34 | 0.437 | 1.39 | -0.246 | -0.0083
COc1ccc([Si](C)(C)[C@H]2[C@H](CCO)O[C@@]3(C(=O)N(Cc4cccc(N5CCCCC5=O)c4)c4ccccc43)[C@@H]2C)cc1 | 1.08 | 0.176 | 0.0883 | -2.37 (inactive) | 0.748 | 0.845 | 0.525 | 1.16 | 0.82 | 0.861
CCCNC(=O)[C@@]1(c2ccc([N+](=O)[O-])cc2)CC(=O)N(C2CCCCC2)[C@@H]1c1ccc(CO)cc1I | 1.51 | 0.57 | 0.796 | -0.68 (inactive) | 0.841 | 0.705 | 0.297 | 0.532 | 0.214 | -0.406
